Data: PubChem BioAssay (NCI)
About 83,000 compounds went through this panel and 20% of them were active in at least one assay; those are over-represented in the sample as a whole.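 Values shown are percent growth following 48 h exposure of cells in 96-well plates to a single concentration of compound; below 10 was considered active.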 Unmarked numbers belong to inactive results. Calls of active or inactive are those of the source.

Key:
Experiment in all cases: NCI-60 one-dose screen, 48 h (100 = growth as untreated, 0 = no growth, -100 = all killed)
Conditions in all cases: 10 µM unless noted
DU-145 prostate = system: DU-145 prostate
K-562 leukemia = system: K-562 leukemia
MALME-3M melanoma = system: MALME-3M melanoma
MDA-MB-231 breast = system: MDA-MB-231 breast
RXF 393 renal = system: RXF 393 renal
SF-268 CNS = system: SF-268 CNS
SF-295 CNS = system: SF-295 CNS
SF-539 CNS = system: SF-539 CNS
UACC-257 melanoma = system: UACC-257 melanoma
M14 melanoma = system: M14 melanoma
HCT-15 colon = system: HCT-15 colon
HT29 colon = system: HT29 colon
SNB-75 CNS = system: SNB-75 CNS
SNB-19 CNS = system: SNB-19 CNS
U251 CNS = system: U251 CNS
PC-3 prostate = system: PC-3 prostate
SK-MEL-5 melanoma = system: SK-MEL-5 melanoma
UACC-62 melanoma = system: UACC-62 melanoma
LOX IMVI melanoma = system: LOX IMVI melanoma
SK-MEL-28 melanoma = system: SK-MEL-28 melanoma

Work on `COc1ccc(S(=O)(=O)NCCNc2nccc(-c3c(-c4cccc(F)c4)nc4sccn34)n2)cc1` yielded a growth (DU-145 prostate) of 48.3%, a growth (K-562 leukemia) of 23% and a growth (MALME-3M melanoma) of 49.1%. It also gave a growth (MDA-MB-231 breast) of 61.4%, a growth (RXF 393 renal) of 28.8% and a growth (SF-268 CNS) of 35.4%. The growth (SF-295 CNS) was 58.5%, the growth (SF-539 CNS) was 77.4% and the growth (UACC-257 melanoma) was 66.7%. It also gave a growth (M14 melanoma) of 38.4%, a growth (HCT-15 colon) of 23.4% and a growth (HT29 colon) of 23.9%. The growth (SNB-75 CNS) was -0.29% (active), the growth (SNB-19 CNS) was 58.3% and the growth (U251 CNS) was 52.5%. The growth (PC-3 prostate) was 29.4%, the growth (SK-MEL-5 melanoma) was 9.62% (active) and the growth (UACC-62 melanoma) was 39%. The growth (LOX IMVI melanoma) was 32.9% and the growth (SK-MEL-28 melanoma) was 60%.
`Cc1ccc(C(=O)CSc2nc(-c3ccc(Br)cc3)c(C#N)c(=O)[nH]2)cc1` gave a growth (DU-145 prostate) of 104%, a growth (K-562 leukemia) of 53.3% and a growth (MALME-3M melanoma) of 93%. The growth (MDA-MB-231 breast) was 96.4%, the growth (RXF 393 renal) was 99.1% and the growth (SF-268 CNS) was 97.5%. The growth (SF-295 CNS) was 106%, the growth (SF-539 CNS) was 94.8% and the growth (UACC-257 melanoma) was 98.7%. For the same compound, the growth (M14 melanoma) was 92.7%, the growth (HCT-15 colon) was 105% and the growth (HT29 colon) was 93.9%. It also gave a growth (SNB-75 CNS) of 64.5%, a growth (SNB-19 CNS) of 96.7% and a growth (U251 CNS) of 105%. The growth (PC-3 prostate) was 90.9%, the growth (SK-MEL-5 melanoma) was 97.2% and the growth (UACC-62 melanoma) was 97.1%. For the same compound, the growth (LOX IMVI melanoma) was 98% and the growth (SK-MEL-28 melanoma) was 101%.
With `CCCCCc1nc2c(c3c1CCCC3)CCCC2` the growth (DU-145 prostate) was 114%, the growth (K-562 leukemia) was 37.3% and the growth (MALME-3M melanoma) was 102%. For the same compound, the growth (MDA-MB-231 breast) was 104%, the growth (RXF 393 renal) was 80% and the growth (SF-268 CNS) was 105%. It also gave a growth (SF-295 CNS) of 81.6%, a growth (SF-539 CNS) of 93.2% and a growth (UACC-257 melanoma) of 82.5%. For the same compound, the growth (M14 melanoma) was 103%, the growth (HCT-15 colon) was 74.8% and the growth (HT29 colon) was 55.4%. It also gave a growth (SNB-75 CNS) of 82.1%, a growth (SNB-19 CNS) of 72.8% and a growth (U251 CNS) of 83.7%. It also gave a growth (PC-3 prostate) of 64.9%, a growth (SK-MEL-5 melanoma) of 83.8% and a growth (UACC-62 melanoma) of 82.2%. For the same compound, the growth (LOX IMVI melanoma) was 88.3% and the growth (SK-MEL-28 melanoma) was 100%.
For `COC1=C(OC)C(=O)C(OC)=C(OC)C1=O`, the growth (DU-145 prostate) was 101%, the growth (K-562 leukemia) was 87.2% and the growth (MALME-3M melanoma) was 101%. For the same compound, the growth (MDA-MB-231 breast) was 46.3%, the growth (RXF 393 renal) was 95% and the growth (SF-268 CNS) was 94.4%. It also gave a growth (SF-295 CNS) of 97.7%, a growth (SF-539 CNS) of 114% and a growth (UACC-257 melanoma) of 107%. It also gave a growth (M14 melanoma) of 105%, a growth (HCT-15 colon) of 108% and a growth (HT29 colon) of 104%. For the same compound, the growth (SNB-75 CNS) was 106%, the growth (SNB-19 CNS) was 99% and the growth (U251 CNS) was 105%. For the same compound, the growth (PC-3 prostate) was 95.5%, the growth (SK-MEL-5 melanoma) was 105% and the growth (UACC-62 melanoma) was 102%. For the same compound, the growth (LOX IMVI melanoma) was 90.7% and the growth (SK-MEL-28 melanoma) was 105%.
Work on `COc1cc(C2CC(=O)Nc3c2c(C)nn3-c2nc3ccccc3[nH]2)c(OC)c2c1OCO2` (stereo not given) yielded a growth (DU-145 prostate) of 88.5%, a growth (K-562 leukemia) of 17.2% and a growth (MALME-3M melanoma) of 73.9%. It also gave a growth (MDA-MB-231 breast) of 73.4%, a growth (RXF 393 renal) of 73.2% and a growth (SF-268 CNS) of 71%. It also gave a growth (SF-295 CNS) of 36.9%, a growth (SF-539 CNS) of 78.4% and a growth (UACC-257 melanoma) of 85.5%. For the same compound, the growth (M14 melanoma) was 52.1%, the growth (HCT-15 colon) was 40.2% and the growth (HT29 colon) was 95%. For the same compound, the growth (SNB-75 CNS) was 31.1%, the growth (SNB-19 CNS) was 71.4% and the growth (U251 CNS) was 67.8%. For the same compound, the growth (PC-3 prostate) was 71.3%, the growth (SK-MEL-5 melanoma) was 56.9% and the growth (UACC-62 melanoma) was 55.5%. The growth (LOX IMVI melanoma) was 82.1% and the growth (SK-MEL-28 melanoma) was 75.8%.
In the case of `O=C(CCCCCCSc1nc(-c2ccccc2)cc(-c2ccc(Cl)cc2)n1)NO`, the growth (DU-145 prostate) is reported as 6.26% (active), the growth (K-562 leukemia) is reported as 8.35% (active) and the growth (MALME-3M melanoma) is reported as 7.3% (active). For the same compound, the growth (MDA-MB-231 breast) was 25.3%, the growth (RXF 393 renal) was -17% (active) and the growth (SF-268 CNS) was 15%. The growth (SF-295 CNS) was 27.1%, the growth (SF-539 CNS) was 25% and the growth (UACC-257 melanoma) was 6.32% (active). For the same compound, the growth (M14 melanoma) was 6.52% (active), the growth (HCT-15 colon) was 15.6% and the growth (HT29 colon) was 4.56% (active). For the same compound, the growth (SNB-75 CNS) was 17.8%, the growth (SNB-19 CNS) was 18.3% and the growth (U251 CNS) was 0.693% (active). For the same compound, the growth (PC-3 prostate) was 39.9%, the growth (SK-MEL-5 melanoma) was -26.9% (active) and the growth (UACC-62 melanoma) was -1.11% (active). For the same compound, the growth (LOX IMVI melanoma) was -78% (active) and the growth (SK-MEL-28 melanoma) was 42%.
`COc1ccc(/C=C/c2c(C(=O)/C=C/c3cccs3)c(C)nc3ccccc23)cc1` showed a growth (DU-145 prostate) of 82.7%, a growth (K-562 leukemia) of 43.1% and a growth (MALME-3M melanoma) of 107%. For the same compound, the growth (MDA-MB-231 breast) was 78.2%, the growth (RXF 393 renal) was 77.4% and the growth (SF-268 CNS) was 85.3%. The growth (SF-295 CNS) was 86.3%, the growth (SF-539 CNS) was 95.9% and the growth (UACC-257 melanoma) was 83.8%. For the same compound, the growth (M14 melanoma) was 89.3%, the growth (HCT-15 colon) was 59.5% and the growth (HT29 colon) was 77.7%. For the same compound, the growth (SNB-75 CNS) was 72%, the growth (SNB-19 CNS) was 85.1% and the growth (U251 CNS) was 85.6%. For the same compound, the growth (PC-3 prostate) was 63%, the growth (SK-MEL-5 melanoma) was 70.3% and the growth (UACC-62 melanoma) was 59.1%. For the same compound, the growth (LOX IMVI melanoma) was 84.5% and the growth (SK-MEL-28 melanoma) was 92.4%.
In the case of `Nc1cc2c3c(cccc3c1)C(=O)N(CCN1CCCC1)C2=O`, the growth (DU-145 prostate) is reported as 28.4%, the growth (K-562 leukemia) is reported as 14.7% and the growth (MALME-3M melanoma) is reported as 41.5%. It also gave a growth (MDA-MB-231 breast) of 55.2%, a growth (RXF 393 renal) of 48.2% and a growth (SF-268 CNS) of 33.7%. It also gave a growth (SF-295 CNS) of 44.5%, a growth (SF-539 CNS) of 29% and a growth (UACC-257 melanoma) of 51.3%. It also gave a growth (M14 melanoma) of 49.4%, a growth (HCT-15 colon) of 30.3% and a growth (HT29 colon) of 26.2%. It also gave a growth (SNB-75 CNS) of 48%, a growth (SNB-19 CNS) of 41.9% and a growth (U251 CNS) of 28.9%. The growth (PC-3 prostate) was 40.8%, the growth (SK-MEL-5 melanoma) was 9.37% (active) and the growth (UACC-62 melanoma) was 26.6%. For the same compound, the growth (LOX IMVI melanoma) was 11.9% and the growth (SK-MEL-28 melanoma) was 62.3%.
